Among all 5,500 compounds or so, about 2,000 (36%) were called active. Inconclusive results (about 18%) are left out. Rule as the data show it: active = normalized growth mostly below about 0.91 (no sharp cut-off); inconclusive = no clear call, values can overlap the other calls; inactive = mostly above about 0.92. Some of the results follow.
Experiment: chemical genetic growth profiling, strain panel (AID 1159580);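 also: tested at 20 µM; growth read once vehicle control cultures reached saturation at 30 °C; 1 = growth at the plate median or of vehicle wells; lower values mean less growth of the strain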
Conditions: S. cerevisiae deletion strains, growth OD
[1] = locus YAL021C, strain ccr4, active compounds read low
[2] = locus YAL026C, strain drs2, active compounds read low
[3] = locus YAL030W, strain snc1, active compounds read low
[4] = locus YBL061C, strain skt5, active compounds read low
[5] = locus YBR009C, strain hhf1, active compounds read low
[6] = locus YBR023C, strain chs3, active compounds read low
[7] = locus YBR171W, strain sec66, active compounds read low
[8] = locus YBR231C, strain swc5, active compounds read low
[9] = locus YBR279W, strain paf1, active compounds read low
[10] = locus YCL011C, strain gbp2, active compounds read low
[11] = locus YCL016C, strain dcc1, active compounds read low
[12] = locus YCL061C, strain MRC1, active compounds read low
[13] = locus YCL069W, strain vba3, active compounds read low
[14] = locus YCR088W, strain abp1, active compounds read low
[15] = locus YDL005C, strain med2, active compounds read low
[16] = locus YDL040C, strain nat1, active compounds read low
[17] = locus YDR001C, strain nth1, active compounds read low
[18] = locus YDR069C, strain doa4, active compounds read low
[19] = locus YDR137W, strain rgp1, active compounds read low
[20] = locus YDR159W, strain sac3, active compounds read low
[21] = locus YDR297W, strain sur2, active compounds read low
[22] = locus YDR334W, strain swr1, active compounds read low
[23] = locus YDR335W, strain msn5, active compounds read low
[24] = locus YDR392W, strain spt3, active compounds read low
[25] = locus YEL003W, strain gim4, active compounds read low
[26] = locus YEL037C, strain rad23, active compounds read low
[27] = locus YEL061C, strain CIN8 (second series), active compounds read low
[28] = locus YER015W, strain faa2, active compounds read low
[29] = locus YER016W, strain bim1, active compounds read low
[30] = locus YER111C, strain swi4, active compounds read low
[31] = locus YER155C, strain BEM2 (second series), active compounds read low
[32] = locus YFR010W, strain ubp6, active compounds read low
[33] = locus YGL167C, strain pmr1, active compounds read low
[34] = locus YGL173C, strain kem1, active compounds read low
[35] = locus YGL227W, strain vid30, active compounds read low
[36] = locus YGL240W, strain doc1, active compounds read low
[37] = locus YGL253W, strain hxk2, active compounds read low
[38] = locus YHR013C, strain ard1, active compounds read low
[39] = locus YHR027C, strain rpn1, active compounds read low
[40] = locus YHR030C, strain SLT2, active compounds read low
[41] = locus YHR079C, strain IRE1, active compounds read low
[42] = locus YHR142W, strain chs7, active compounds read low
[43] = locus YJL092W, strain hpr5, active compounds read low
[44] = locus YJL095W, strain BCK1 (second series), active compounds read low
[45] = locus YJL095W, strain BCK1, active compounds read low
[46] = locus YJL115W, strain asf1, active compounds read low
[47] = locus YJL129C, strain trk1, active compounds read low
[48] = locus YJL154C, strain vps35, active compounds read low
[49] = locus YJL164C, strain tpk1, active compounds read low
[50] = locus YJL166W, strain qcr8, active compounds read low
[51] = locus YJL187C, strain SWE1, active compounds read low
[52] = locus YJR066W, strain TOR1, active compounds read low
[53] = locus YKL160W, strain elf1, active compounds read low
[54] = locus YKR026C, strain gcn3, active compounds read low
[55] = locus YKR091W, strain srl3, active compounds read low
[56] = locus YLL001W, strain dnm1, active compounds read low
[57] = locus YLL026W, active compounds read low
[58] = locus YLL041C, strain sdh2, active compounds read low
[59] = locus YLR027C, strain aat2, active compounds read low
[60] = locus YLR113W, strain HOG1, active compounds read low
[61] = locus YLR221C, strain rsa3, active compounds read low
[62] = locus YLR258W, strain gsy2, active compounds read low
[63] = locus YLR262C, strain YPT6 (second series), active compounds read low
[64] = locus YLR320W, strain mms22, active compounds read low
[65] = locus YLR342W, strain FKS1, active compounds read low
[66] = locus YLR357W, strain rsc2, active compounds read low
[67] = locus YLR370C, strain arc18, active compounds read low
[68] = locus YLR384C, strain iki3, active compounds read low
[69] = locus YML120C, strain ndi1, active compounds read low
[70] = locus YMR058W, strain fet3, active compounds read low
[71] = locus YMR125W, strain sto1, active compounds read low
[72] = locus YMR129W, active compounds read low
[73] = locus YMR205C, strain PFK2, active compounds read low
[74] = locus YMR231W, strain pep5, active compounds read low
[75] = locus YNL071W, strain lat1, active compounds read low
[76] = locus YNL183C, strain NPR1, active compounds read low
[77] = locus YNL209W, strain ssb2, active compounds read low
[78] = locus YNL248C, strain rpa49, active compounds read low
[79] = locus YNL322C, strain KRE1 (second series), active compounds read low
[80] = locus YNR049C, strain mso1, active compounds read low
[81] = locus YOR001W, strain rrp6, active compounds read low
[82] = locus YOR070C, strain gyp1, active compounds read low
[83] = locus YOR080W, strain dia2, active compounds read low
[84] = locus YOR083W, strain WHI5, active compounds read low
[85] = locus YOR106W, strain vam3, active compounds read low
[86] = locus YOR231W, strain MKK1, active compounds read low
[87] = locus YOR265W, strain rbl2, active compounds read low
[88] = locus YOR270C, strain vph1, active compounds read low
[89] = locus YOR290C, strain snf2, active compounds read low
[90] = locus YPL051W, strain arl3, active compounds read low
[91] = locus YPL078C, strain atp4, active compounds read low
[92] = locus YPL106C, strain sse1, active compounds read low
[93] = locus YPL240C, strain hsp82, active compounds read low
[94] = locus YPL256C, strain CLN2, active compounds read low

Measured: normalized growth

O=C(NC1CCCCC1)NC1CCCCC1
inactive: [1] 0.987 | [2] 0.995 | [3] 0.976 | [4] 0.976 | [5] 0.998 | [6] 0.976 | [7] 0.977 | [8] 0.981 | [9] 0.981 | [10] 0.973 | [11] 0.97 | [12] 0.983 | [13] 0.978 | [14] 0.973 | [15] 0.981 | [16] 0.981 | [17] 0.972 | [18] 0.979 | [19] 0.964 | [20] 0.995 | locus YDR195W, strain ref2 0.958 | [21] 0.971 | [22] 0.961 | [23] 0.98 | [24] 0.918 | [25] 0.983 | [26] 0.977 | [27] 0.982 | [28] 0.99 | [29] 0.981 | [30] 0.96 | [31] 0.971 | [32] 0.988 | [33] 0.976 | [34] 0.98 | [35] 0.972 | [36] 0.986 | [37] 0.99 | [38] 0.97 | [39] 1 | [40] 1.08 | [41] 1.07 | [42] 0.956 | [43] 0.981 | [44] 0.973 | [45] 1.07 | [46] 0.969 | [47] 0.953 | [48] 0.972 | [49] 0.995 | [50] 0.985 | [51] 0.979 | [52] 1.01 | [53] 0.977 | [54] 0.972 | [55] 0.977 | [56] 0.966 | [57] 0.981 | [58] 0.982 | [59] 0.991 | [60] 1.03 | [61] 0.976 | [62] 0.972 | [63] 0.96 | [64] 0.974 | [65] 0.975 | [66] 0.977 | [67] 0.983 | [68] 0.951 | [69] 0.969 | [70] 0.987 | [71] 0.96 | [72] 0.977 | [73] 0.969 | [74] 0.978 | [75] 0.985 | [76] 1 | [77] 0.974 | [78] 0.98 | [79] 0.962 | [80] 0.978 | [81] 0.995 | [82] 0.97 | [83] 0.971 | [84] 0.971 | [85] 0.983 | [86] 1.04 | [87] 0.979 | [88] 0.905 | [89] 0.953 | [90] 0.983 | [91] 0.981 | [92] 0.951 | [93] 0.98 | [94] 1.08

NCCNCCNCCN
inactive: [1] 0.984 | [2] 1.01 | [3] 0.998 | [4] 1 | [5] 1.01 | [6] 1.01 | [7] 1 | [8] 0.992 | [9] 0.999 | [10] 0.992 | [11] 1 | [12] 0.986 | [13] 0.995 | [14] 1 | [15] 1.01 | [16] 1 | [17] 0.99 | [18] 1 | [19] 1 | [20] 0.996 | locus YDR195W, strain ref2 0.982 | [21] 0.995 | [22] 1 | [23] 0.998 | [24] 1.01 | [25] 0.999 | [26] 0.994 | [27] 0.998 | [28] 0.991 | [29] 1 | [30] 1 | [31] 1.04 | [32] 0.998 | [33] 0.998 | [34] 1.01 | [35] 1 | [36] 1.02 | [37] 0.994 | [38] 1 | [39] 1 | [40] 1.02 | [41] 1.02 | [42] 0.961 | [43] 0.999 | [44] 0.995 | [45] 0.989 | [46] 1.01 | [47] 0.991 | [48] 1 | [49] 0.997 | [50] 0.994 | [51] 1 | [52] 0.955 | [53] 0.987 | [54] 0.993 | [55] 0.991 | [56] 0.997 | [57] 1.01 | [58] 0.997 | [59] 1 | [60] 0.976 | [61] 0.984 | [62] 1.01 | [63] 0.985 | [64] 1 | [65] 1 | [66] 1.02 | [67] 0.995 | [68] 0.999 | [69] 0.991 | [70] 1 | [71] 1.01 | [72] 0.997 | [73] 1.02 | [74] 1 | [75] 1.01 | [76] 0.946 | [77] 0.998 | [78] 0.975 | [79] 1 | [80] 0.993 | [81] 0.988 | [82] 1 | [83] 1 | [84] 0.985 | [85] 0.986 | [86] 0.995 | [87] 0.996 | [88] 0.937 | [89] 1 | [90] 0.997 | [91] 0.992 | [92] 1.02 | [93] 0.977 | [94] 1.01

Reference: PubChem BioAssay AID1159580 (chemical genetic matrix, 2015)
